Drawing on PubChem BioAssay (Tox21), this text covers Potency and max activation for 16 compounds.

Structures are written as SMILES. Values joined by “and” are separate entries in the source; they are usually repeats but may differ in a detail not shown here. Identical values can stand only once. Records with an inconclusive call do not appear. The source holds several records for some structures; these can differ, active in one and inactive in another. Active and inactive are the calls of the source. Unless noted, calls follow the shape of the dose curve; as a rule, active = well fitted curve in the direction sought with a large enough effect in the repeat runs; inconclusive = weak or mixed curves; inactive = no such curve, though single readings can be large; an effect the other way counts as inactive or inconclusive.

Assay [1] is described as follows: Caspase-3/7 induction in HepG2 cells by small molecules, qHTS assay (AID 1346978). Also: nearly all actives have a fitted effect of over 15% in size. Also: potency is read from the fitted curve at half-maximal effect. The method, boiled down: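 Wild-type HepG2 cells, 2,000/well, settled 5 hr at 37 C and 5% CO2, then compound-treated for 17 hr; caspase-3/7 activity read by luminescent Caspase-Glo 3/7 after 30 min at room temperature.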
On the technique in general: Quantitative high-throughput screening tests each substance at several concentrations.

Assay [2] can be described thus: Caspase-3/7 induction in CHO-K1 cells by small molecules, qHTS cell viability counter screen (AID 1346979). Also: nearly all actives have a fitted effect of over 35% in size. Also: potency is read from the fitted curve at half-maximal effect. The method, boiled down: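 Seeding: 1,500 CHO-K1 cells/well. Rest: 5hr, 37C. Treatment: compounds in DMSO, 16hr. Read: CellTiter-Fluor, 1hr, fluorescence.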
The nature of assay [3]: Caspase-3/7 induction in CHO-K1 cells by small molecules, qHTS assay (AID 1346980). Also: nearly all actives have a fitted effect of over 15% in size. The method, boiled down:
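Wild-type CHO-K1 cells exposed to compounds for 17hr at 37 C, 5% CO2. Caspase-3/7 activity then measured by Caspase-Glo 3/7 luminescence after 30min at room temperature.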

Assay [4] deals with Nuclear receptor subfamily 1 group I member 2 (Homo sapiens) (UniProt O75469). As to the kind of experiment: Human pregnane X receptor (PXR) small molecule agonists, qHTS assay (AID 1346982). Also: nearly all actives have a fitted effect of over 35% in size. Also: potency is read from the fitted curve at half-maximal effect. The method, boiled down:
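PXR-Luc HepG2 reporter cells (CYP3A4-driven luciferase) in 5% charcoal-stripped FBS medium, plated 5 h before compound addition, then treated 24 h at 37C. Luciferase read by ONE-Glo luminescence after 30 min at room temperature.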

The target in assay [5] is Cytochrome P450 2D6 (Homo sapiens) (UniProt P10635). As to the kind of experiment: Cytochrome P450 Family 2 Subfamily D Member 6 (CYP2D6) small molecule antagonists: luciferase reporter qHTS assay (AID 1671196). Also: nearly all actives have a fitted effect of over 50% in size. Also: potency is read from the fitted curve at half-maximal effect. The method, boiled down:
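Cell-free P450-Glo system: CYP2D6 with proluciferin substrate was pre-incubated with compound for 10 min, then reacted with NADPH regeneration for 1 h at room temperature. Luciferin product was detected after 20 min, and data were reported as relative luminescence units.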

Assay [6] deals with Cytochrome P450 2C19 (Homo sapiens) (UniProt P33261). The experiment in a line: Cytochrome P450 Family 2 Subfamily C Member 19 (CYP2C19) small molecule antagonists: luciferase reporter qHTS assay (AID 1671197). Also: nearly all actives have a fitted effect of over 65% in size. Also: potency is read from the fitted curve at half-maximal effect. The method, boiled down: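 CYP2C19 P450-Glo, 1536-well qHTS. Cpd + enzyme/proluciferin substrate 10 min RT; + NADPH regen, 37C 1 h; stop with luciferin detection reagent, 20 min RT, luminescence (RLU). Pos ctrl ketoconazole.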
In general terms: A reporter such as luciferase makes a cellular process visible.

The target in assay [7] is Cytochrome P450 2C9 (Homo sapiens) (UniProt P11712). The experiment in a line: Cytochrome P450 Family 2 Subfamily C Member 9 (CYP2C9) small molecule antagonists: luciferase reporter qHTS assay (AID 1671198). Also: nearly all actives have a fitted effect of over 50% in size. Also: potency is read from the fitted curve at half-maximal effect. In a few lines:
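P450-Glo proluciferin substrate with CYP2C9 enzyme; 10 min RT preincubation, then NADPH regeneration 1 h at 37C; luciferin detection reagent 20 min RT, luminescence in relative luminescence units.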

Assay [8] deals with Cytochrome P450 1A2 (Homo sapiens) (UniProt P05177). The experiment in a line: Cytochrome P450 Family 1 Subfamily A Member 2 (CYP1A2) small molecule antagonists: luciferase reporter qHTS assay (AID 1671199). Also: nearly all actives have a fitted effect of over 50% in size. Also: potency is read from the fitted curve at half-maximal effect. The method, boiled down: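 P450-Glo CYP1A2 enzyme–proluciferin substrate mix with compound 10 min at room temperature, then NADPH regeneration 1 h at room temperature. Luciferin detection reagent added, luminescence read after 20 min; furafylline positive control.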

Assay [9] concerns the target Voltage-gated inwardly rectifying potassium channel KCNH2 (Homo sapiens) (UniProt Q12809). The experiment in a line: Human Ether-a-go-go-Related Gene (hERG) channel small molecule antagonists: fluorescence cell-based qHTS assay (AID 1671200). Also: nearly all actives have a fitted effect of over 50% in size. Also: potency is read from the fitted curve at half-maximal effect. In a few lines:
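First, 1000 cells per well are seeded and cultured overnight at 37 C. Next, FluxOR II dye is loaded for 1 h at room temperature, protected from light. After 10 more minutes, stimulus is added and fluorescence is read.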
A general note: hERG is a cardiac potassium channel; its block is linked to QT prolongation.

The target in assay [10] is Cytochrome P450 3A4 (Homo sapiens) (UniProt P08684). The experiment in a line: Cytochrome P450 Family 3 Subfamily A Member 4 (CYP3A4) small molecule antagonists: luciferase reporter qHTS assay (AID 1671201). Also: nearly all actives have a fitted effect of over 50% in size. Also: potency is read from the fitted curve at half-maximal effect. In a few lines:
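Enzyme and proluciferin substrate are mixed with test chemicals for 10 min, then NADPH regeneration system drives turnover for 1 h at room temperature. A detection reagent halts the reaction; luminescence after 20 min gives relative activity.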

Assay [11] deals with Acetylcholinesterase (Homo sapiens) (UniProt P22303). The experiment in a line: Acetylcholinesterase (AChE) small molecule antagonists: enzyme-based qHTS assay (AID 1347397; calls by dose curve; also: nearly all actives have a fitted effect of over 55% in size). The settings on record: Potency: AChE enzyme activity inhibition. In a few lines:
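Recombinant human AChE (50 mU/mL) preincubated with compound 30 min at room temperature; acetylthiocholine plus DTNB then added, and thiocholine formation read colorimetrically after 10 min at room temperature. DMSO served as vehicle control.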

For assay [12] the target is unchanged. As to the kind of experiment: Acetylcholinesterase (AChE) small molecule antagonists: fluorescence cell-based qHTS assay (AID 1347398; calls by dose curve; also: nearly all actives have a fitted effect of over 50% in size). The settings on record: Potency: AChE activity. In a few lines:
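SH-SY5Y cells (2000/well), attached overnight, incubated with compound 30 min at 37 C. Acetylthiocholine plus Thiolite Green then added for 40 min at room temperature. Thiocholine fluorescence (Ex/Em 490/520 nm) reports cellular AChE activity.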

The target of assay [13] is Nuclear receptor subfamily 1 group I member 2 (Rattus norvegicus) (UniProt Q9R1A7). The experiment in a line: Rat pregnane X receptor (rPXR) activation by small molecules, qHTS assay (AID 1346983). Also: nearly all actives have a fitted effect of over 20% in size. Conditions: rPXR luciferase reporter cells, One-Glo luminescence, 24 h; stronger effect = higher value. The method, boiled down: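 Cell-based rPXR activation assay: rPXR cells, 2,000 per well, rested 5hr at 37 C, then exposed to compounds in DMSO for 24 hr at 37 C. Luciferase activity read by One-Glo luminescence after 30 min at room temperature.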
% is scaled to controls: 0 for no effect and ±100 for the full control effect.

Chain of Nuclear receptor subfamily 1 group I member 2 (Homo sapiens) (O75469 whole entry, looked up): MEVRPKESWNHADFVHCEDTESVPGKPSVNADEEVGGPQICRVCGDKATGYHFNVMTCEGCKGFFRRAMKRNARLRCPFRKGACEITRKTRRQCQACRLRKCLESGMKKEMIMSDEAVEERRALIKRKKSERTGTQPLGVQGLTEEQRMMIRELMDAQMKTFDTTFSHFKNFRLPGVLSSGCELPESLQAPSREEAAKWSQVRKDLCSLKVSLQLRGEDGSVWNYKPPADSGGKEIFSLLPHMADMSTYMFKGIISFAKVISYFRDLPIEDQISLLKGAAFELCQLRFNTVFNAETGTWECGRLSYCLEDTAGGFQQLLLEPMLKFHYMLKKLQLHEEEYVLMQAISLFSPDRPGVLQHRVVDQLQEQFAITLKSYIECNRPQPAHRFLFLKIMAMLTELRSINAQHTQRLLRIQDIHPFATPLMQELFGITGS
Chain of Acetylcholinesterase (Homo sapiens) (P22303 whole entry, looked up): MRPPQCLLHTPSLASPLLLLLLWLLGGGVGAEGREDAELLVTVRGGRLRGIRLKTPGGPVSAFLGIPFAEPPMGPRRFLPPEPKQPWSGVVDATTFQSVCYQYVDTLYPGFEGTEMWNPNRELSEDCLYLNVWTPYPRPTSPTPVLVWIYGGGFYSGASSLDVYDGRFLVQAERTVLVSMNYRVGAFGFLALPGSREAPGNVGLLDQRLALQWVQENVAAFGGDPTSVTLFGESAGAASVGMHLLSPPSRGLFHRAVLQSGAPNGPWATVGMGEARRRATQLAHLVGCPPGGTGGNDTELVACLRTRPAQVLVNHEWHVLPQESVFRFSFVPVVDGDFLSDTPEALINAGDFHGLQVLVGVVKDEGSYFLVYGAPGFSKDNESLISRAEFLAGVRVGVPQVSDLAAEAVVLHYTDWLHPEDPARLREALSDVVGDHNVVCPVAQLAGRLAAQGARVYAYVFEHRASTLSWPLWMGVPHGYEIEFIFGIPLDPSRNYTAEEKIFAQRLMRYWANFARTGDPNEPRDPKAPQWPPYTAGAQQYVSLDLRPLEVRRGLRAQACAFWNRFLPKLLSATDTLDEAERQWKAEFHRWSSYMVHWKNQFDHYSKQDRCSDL
Chain of Cytochrome P450 2C19 (Homo sapiens) (P33261 whole entry, looked up): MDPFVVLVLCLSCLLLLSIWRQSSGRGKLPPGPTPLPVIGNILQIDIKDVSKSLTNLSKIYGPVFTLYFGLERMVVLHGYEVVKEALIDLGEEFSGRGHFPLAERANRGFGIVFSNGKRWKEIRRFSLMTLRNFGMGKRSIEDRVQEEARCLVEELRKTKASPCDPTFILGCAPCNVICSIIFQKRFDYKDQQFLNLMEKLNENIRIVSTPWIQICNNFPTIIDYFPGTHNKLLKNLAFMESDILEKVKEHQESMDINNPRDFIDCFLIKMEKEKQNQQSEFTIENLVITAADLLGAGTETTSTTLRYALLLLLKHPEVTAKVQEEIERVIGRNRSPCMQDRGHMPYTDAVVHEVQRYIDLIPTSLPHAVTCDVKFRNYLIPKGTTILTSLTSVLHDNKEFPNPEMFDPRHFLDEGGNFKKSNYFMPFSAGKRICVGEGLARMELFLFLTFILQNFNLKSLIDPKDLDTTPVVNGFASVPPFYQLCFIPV
Chain of Cytochrome P450 1A2 (Homo sapiens) (P05177 whole entry, looked up): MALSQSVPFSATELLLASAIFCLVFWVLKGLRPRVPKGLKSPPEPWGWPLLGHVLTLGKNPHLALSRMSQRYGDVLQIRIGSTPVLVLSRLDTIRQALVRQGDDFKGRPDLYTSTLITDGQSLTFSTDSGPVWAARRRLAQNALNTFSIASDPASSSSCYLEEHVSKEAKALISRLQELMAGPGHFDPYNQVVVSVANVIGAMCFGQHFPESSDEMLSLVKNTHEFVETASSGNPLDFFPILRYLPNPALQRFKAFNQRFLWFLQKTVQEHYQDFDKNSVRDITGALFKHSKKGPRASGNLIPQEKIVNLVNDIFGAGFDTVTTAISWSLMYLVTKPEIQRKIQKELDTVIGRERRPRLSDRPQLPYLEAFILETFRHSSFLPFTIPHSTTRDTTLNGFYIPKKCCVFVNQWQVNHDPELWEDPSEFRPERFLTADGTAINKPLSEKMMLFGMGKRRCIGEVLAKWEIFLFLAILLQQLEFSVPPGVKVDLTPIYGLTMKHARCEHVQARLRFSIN
Chain of Cytochrome P450 2C9 (Homo sapiens) (P11712 whole entry, looked up): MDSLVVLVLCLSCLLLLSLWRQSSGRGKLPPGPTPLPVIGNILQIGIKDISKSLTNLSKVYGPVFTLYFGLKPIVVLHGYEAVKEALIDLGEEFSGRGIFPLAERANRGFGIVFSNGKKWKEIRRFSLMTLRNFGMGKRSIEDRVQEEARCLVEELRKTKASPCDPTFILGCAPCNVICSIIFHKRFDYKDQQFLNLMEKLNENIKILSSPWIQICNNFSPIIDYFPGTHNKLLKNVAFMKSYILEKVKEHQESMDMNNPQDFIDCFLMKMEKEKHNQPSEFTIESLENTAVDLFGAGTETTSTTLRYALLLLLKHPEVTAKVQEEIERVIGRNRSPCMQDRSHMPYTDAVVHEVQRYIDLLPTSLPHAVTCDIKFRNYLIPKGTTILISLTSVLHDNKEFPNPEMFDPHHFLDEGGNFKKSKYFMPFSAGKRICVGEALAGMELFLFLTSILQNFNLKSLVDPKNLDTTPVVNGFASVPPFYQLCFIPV
Chain of Cytochrome P450 3A4 (Homo sapiens) (P08684 whole entry, looked up): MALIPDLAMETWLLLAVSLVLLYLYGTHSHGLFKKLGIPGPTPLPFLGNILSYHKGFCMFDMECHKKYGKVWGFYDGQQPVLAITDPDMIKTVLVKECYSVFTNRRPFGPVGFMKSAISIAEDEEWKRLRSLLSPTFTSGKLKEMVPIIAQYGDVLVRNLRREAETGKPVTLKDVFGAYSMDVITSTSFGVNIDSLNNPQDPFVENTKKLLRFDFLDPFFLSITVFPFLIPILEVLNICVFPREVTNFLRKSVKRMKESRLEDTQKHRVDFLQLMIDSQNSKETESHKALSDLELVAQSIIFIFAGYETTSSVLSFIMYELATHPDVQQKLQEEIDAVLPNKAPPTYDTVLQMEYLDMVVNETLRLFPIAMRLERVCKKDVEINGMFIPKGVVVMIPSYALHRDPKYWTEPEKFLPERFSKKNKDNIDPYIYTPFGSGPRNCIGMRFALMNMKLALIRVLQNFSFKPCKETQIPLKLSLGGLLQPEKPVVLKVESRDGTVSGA
Chain of Cytochrome P450 2D6 (Homo sapiens) (P10635 whole entry, looked up): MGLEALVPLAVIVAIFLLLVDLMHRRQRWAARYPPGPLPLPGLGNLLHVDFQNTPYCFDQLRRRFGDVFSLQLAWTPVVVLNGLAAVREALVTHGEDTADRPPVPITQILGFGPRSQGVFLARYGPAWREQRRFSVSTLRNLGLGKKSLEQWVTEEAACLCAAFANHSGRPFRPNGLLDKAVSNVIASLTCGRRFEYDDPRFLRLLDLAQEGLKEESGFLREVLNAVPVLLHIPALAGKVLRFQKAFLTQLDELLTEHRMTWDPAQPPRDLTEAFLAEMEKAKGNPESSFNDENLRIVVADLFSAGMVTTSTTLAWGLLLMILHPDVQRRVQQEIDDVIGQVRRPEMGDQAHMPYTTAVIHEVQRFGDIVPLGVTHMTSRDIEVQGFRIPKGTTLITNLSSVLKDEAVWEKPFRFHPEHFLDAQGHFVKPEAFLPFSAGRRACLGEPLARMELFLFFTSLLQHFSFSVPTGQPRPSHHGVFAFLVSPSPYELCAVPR
Chain of Voltage-gated inwardly rectifying potassium channel KCNH2 (Homo sapiens) (Q12809 whole entry, looked up): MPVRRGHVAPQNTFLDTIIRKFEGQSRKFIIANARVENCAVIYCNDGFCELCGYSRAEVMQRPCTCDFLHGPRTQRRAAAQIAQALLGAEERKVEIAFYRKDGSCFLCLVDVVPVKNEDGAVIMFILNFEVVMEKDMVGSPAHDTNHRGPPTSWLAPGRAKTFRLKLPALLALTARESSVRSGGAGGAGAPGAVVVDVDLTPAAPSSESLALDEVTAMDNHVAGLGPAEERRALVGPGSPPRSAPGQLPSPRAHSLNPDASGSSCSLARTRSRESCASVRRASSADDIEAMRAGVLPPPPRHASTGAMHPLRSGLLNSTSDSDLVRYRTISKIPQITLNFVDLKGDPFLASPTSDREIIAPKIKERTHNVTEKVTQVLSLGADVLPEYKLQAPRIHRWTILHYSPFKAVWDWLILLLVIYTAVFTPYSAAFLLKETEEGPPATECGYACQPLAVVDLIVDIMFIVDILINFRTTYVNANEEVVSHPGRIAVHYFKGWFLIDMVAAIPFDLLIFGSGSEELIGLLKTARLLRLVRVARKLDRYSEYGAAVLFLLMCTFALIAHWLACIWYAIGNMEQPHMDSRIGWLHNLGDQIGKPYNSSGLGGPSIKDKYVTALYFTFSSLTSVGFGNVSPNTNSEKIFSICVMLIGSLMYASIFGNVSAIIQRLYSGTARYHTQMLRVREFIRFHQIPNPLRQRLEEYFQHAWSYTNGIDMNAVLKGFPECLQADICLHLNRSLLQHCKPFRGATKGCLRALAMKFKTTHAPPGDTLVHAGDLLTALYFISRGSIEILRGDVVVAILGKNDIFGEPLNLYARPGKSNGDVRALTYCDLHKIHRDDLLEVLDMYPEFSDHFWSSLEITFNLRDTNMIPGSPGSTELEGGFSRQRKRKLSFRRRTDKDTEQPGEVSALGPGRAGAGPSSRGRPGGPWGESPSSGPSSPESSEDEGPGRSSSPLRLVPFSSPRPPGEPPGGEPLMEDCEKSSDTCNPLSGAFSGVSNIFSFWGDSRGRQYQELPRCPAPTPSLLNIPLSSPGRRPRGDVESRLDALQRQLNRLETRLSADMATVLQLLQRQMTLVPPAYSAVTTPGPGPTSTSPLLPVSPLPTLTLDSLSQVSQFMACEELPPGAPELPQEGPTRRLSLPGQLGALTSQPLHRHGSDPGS

Turning to `CCCC[n+]1ccccc1`, the Potency result in assay [1], in [2], in assay [3], in assay [4], in [5] and in assay [6] was “inactive” each time. Moreover, the Potency result in assay [7], in assay [8], in assay [9] and in assay [10] was “inactive” each time.

In the case of `CCCCCCn1cc[n+](C)c1`, the Potency result in assay [1], in assay [2], in assay [3], in assay [7], in assay [8] and in assay [9] was “inactive” throughout. The Potency result in assay [10] was “inactive”. Moreover, the Potency entry in assay [4] was “inactive and 12.4 µM (active) and 7.57 µM (active)”; in [6], “inactive and 23.4 µM (active)”.

Turning to `O=[N+]([O-])O`, the Potency result in assay [1], in assay [2], in [3] and in [9] was “inactive” in each case.

As for `CCC[N+]1(C)CCCC1`, the Potency result in [1], in assay [2], in assay [3], in assay [4], in assay [5] and in assay [6] was “inactive” in each case. In addition, the Potency entry in assay [7], in assay [8], in assay [9] and in assay [10] was “inactive” each time.

Regarding `Nc1ccc(-c2ccc(N)c(Cl)c2)cc1Cl`, the Potency was 13.8 µM (active) in assay [1]; 68.9 µM (active) and 1.43 µM (active) and 48.6 µM (active) in assay [2]; 30.8 µM (active) and 9.69 µM (active) in assay [4]; 4.01 µM (active) and 3.73 µM (active) and 5.64 µM (active) in assay [6]; 10.1 µM (active) and 11.8 µM (active) and 12.6 µM (active) in assay [7]; 1.79 µM (active) and 1.48 µM (active) and 1.42 µM (active) in [8]. The Potency in [10] was 5.05 µM (active) and 6.63 µM (active) and 7.96 µM (active). The Potency entry in [3], in [11], in [12], in [5] and in assay [9] was “inactive” throughout.

With `CCCC[n+]1ccc(C)cc1`, the Potency entry in [1] was “inactive and 54.2 µM (active)”; in assay [2], “inactive and 54.2 µM (active)”; in [4], “inactive and 5.45 µM (active)”; in assay [5], “inactive and 449 nM (active)”; in assay [7], “inactive and 22.3 µM (active)”; in [8], 36.1 µM (active) and 35.4 µM (active) and inactive. Besides, the Potency entry in assay [3], in [6], in assay [9] and in [10] was “inactive” each time.

In the case of `CCCCCCCCCCCCCCCCn1cc[n+](C)c1`, the Potency result in [1] and in assay [3] was “inactive” in each case. For the same compound, the Potency in assay [4] was 7.86 µM (active) and inactive and 6.13 µM (active); in assay [8], 36.4 µM (active) and inactive and 71.2 µM (active).

`CCCCCC[n+]1ccccc1`: the Potency result in assay [1], in assay [2], in assay [3], in assay [6], in assay [7] and in [8] was “inactive” each time. In addition, the Potency result in [9] and in assay [10] was “inactive” each time. Besides, the Potency in assay [4] was 11 µM (active) and inactive.

With `Oc1cccc2cccnc12`, the Potency in [1] is 54.8 µM (active) and inactive and 10.6 µM (active). The Potency result in assay [3] and in assay [9] was “inactive” in each case. Besides, the max activation in assay [13] is -0.611% (inactive).

Consider `CCn1cc[n+](C)c1C`, for which the Potency result in assay [1], in assay [2], in [3], in assay [4], in assay [11] and in assay [12] was “inactive” in each case. The Potency result in assay [5], in [6], in [7], in assay [8], in assay [9] and in assay [10] was “inactive” each time.

On to `C[N+](C)(C)Cc1ccccc1`, for which the Potency result in assay [1], in [2], in [3], in [4], in assay [11] and in assay [12] was “inactive” each time. Also, the Potency entry in [8], in assay [9] and in assay [10] was “inactive” throughout. In addition, the Potency in assay [5] is 7.93 µM (active) and inactive and 20 µM (active); in [6] it was 31.6 µM (active) and inactive; in assay [7], 79.6 µM (active) and inactive.

`Cc1cc(Cl)ccc1OCC(=O)O`: the Potency entry in assay [1], in assay [2], in [3], in [4], in [11] and in assay [12] was “inactive” each time. The Potency result in [5], in assay [8], in [9] and in [10] was “inactive” each time. The Potency result in assay [6] is “inactive and 39.9 µM (active)”.

`Cc1cc(Cl)ccc1N`: the Potency result in [1], in [2], in assay [3], in assay [4] and in assay [9] was “inactive” throughout. The Potency in assay [5] was 23 µM (active) and inactive and 22.4 µM (active); in assay [6], 20.5 µM (active) and 31 µM (active) and 22.4 µM (active); in assay [7] it was 28.9 µM (active) and 24.6 µM (active) and 25.2 µM (active); in [8], 11.5 µM (active) and 9.8 µM (active) and 7.96 µM (active).

As for `CCCC[N+]1(C)CCCCC1`, the Potency entry in [1], in assay [2], in [3], in assay [4], in assay [11] and in assay [12] was “inactive” throughout. Besides, the Potency entry in [5], in assay [6], in assay [7], in assay [8], in [9] and in [10] was “inactive” each time.

With `CCC(=O)C(CC(C)N(C)C)(c1ccccc1)c1ccccc1` (stereo unspecified), the Potency result in assay [1], in assay [2], in assay [3], in assay [11], in assay [12] and in [6] was “inactive” in each case. For the same compound, the Potency entry in assay [7] and in [8] was “inactive” each time. The Potency in assay [4] was 8.67 µM (active) and 60.7 µM (active); in assay [5], 2.01 µM (active) and 996 nM (active) and 1.53 µM (active); in [9], 43.8 µM (active).

`CC[N+]1(C)CCCC1`: the Potency result in assay [1], in assay [2], in [3], in assay [4], in [11] and in assay [12] was “inactive” each time. Besides, the Potency result in assay [7], in assay [8] and in assay [10] was “inactive” throughout. Besides, the Potency is 6.3 nM (active) and inactive in assay [5]; “inactive and 31.8 µM (active)” in [6]; “inactive and 21.9 µM (active)” in assay [9].
